Results: PubChem BioAssay (NCI)
About 83,000 compounds went through this panel and 20% of them were active in at least one assay; those are over-represented in the sample as a whole.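 In brief: 96-well plates, 48 h treatment, single concentration, percent growth endpoint.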 Unmarked numbers belong to inactive results. The source made the active and inactive calls. The calls were made as follows: active = growth percent below 10; inactive = the rest.

Legend:
Experiment in all cases: NCI-60 one-dose screen, 48 h (100 = growth as untreated, 0 = no growth, -100 = all killed)
Details in all cases: 10 µM unless noted
[1] = system: NCI-H23 lung
[2] = system: NCI-H226 lung
[3] = system: NCI-H322M lung
[4] = system: HOP-62 NSCLC
[5] = system: NCI-H460 lung
[6] = system: HOP-92 NSCLC
[7] = system: NCI-H522 lung
[8] = system: A549/ATCC NSCLC
[9] = system: 786-0 renal
[10] = system: DU-145 prostate
[11] = system: K-562 leukemia
[12] = system: MALME-3M melanoma
[13] = system: MDA-MB-231 breast
[14] = system: RXF 393 renal
[15] = system: SF-268 CNS
[16] = system: SF-295 CNS
[17] = system: SF-539 CNS
[18] = system: UACC-257 melanoma
[19] = system: M14 melanoma
[20] = system: COLO 205 colon

SMILES | growth [1] | growth [2] | growth [3] | growth [4] | growth [5] | growth [6] | growth [7] | growth [8] | growth [9] | growth [10] | growth [11] | growth [12] | growth [13] | growth [14] | growth [15] | growth [16] | growth [17] | growth [18] | growth [19] | growth [20]
c1cc(N2CCCC2)c2nc(-c3[nH]ncc3Nc3ncnc4[nH]ccc34)[nH]c2c1 | -45.3% (active) | -40.4% (active) | -21.1% (active) | -13.6% (active) | -4.99% (active) | -1.33% (active) | -11.3% (active) | -7.17% (active) | -26.1% (active) | -4.71% (active) | 6.25% (active) | -41.4% (active) | -15.2% (active) | -75.9% (active) | -25.1% (active) | -34% (active) | -54.3% (active) | -12.8% (active) | -77.1% (active) | 
COc1cc2c(cc1-c1c(C)noc1C)ncc1nc(C3CCC(F)(F)CC3)n([C@@H](C)COC(F)F)c12 | 60.2% | 55% | 40.6% | 31.7% | 55.3% | 35.1% | 31.5% |  | 43.5% | 66.9% | 25% | 76.1% | 41.6% | 54.7% | 67.8% | 47.7% | 30.8% | 35.9% | 41.4% | 23.5%
CCOC(=O)C/C(=C\c1ccccc1)C(C)=O | 104% | 98.7% | 114% | 73.4% | 112% | 92.2% | 76.7% |  | 101% | 109% | 87.6% | 105% | -43.5% (active) | 115% | 102% | 98.5% | 105% | 82.8% | 91.9% | 102%
Cc1cccc(C)c1NCc1nc(-c2ccccc2)n[nH]1 | 97.9% | 112% | 95.4% | 100% | 107% | 101% | 94.5% | 101% | 95.6% | 106% | 100% | 98.6% | 103% | 121% | 101% | 98.1% | 93.2% | 100% | 97.9% | 
O=C(O)/C(=C/c1ccc(O)cc1)c1ccccc1 | 93.9% | 100% | 100% | 88.8% | 108% | 83.1% | 95% |  | 92.2% | 97.9% | 104% | 94.5% | 103% | 70.6% | 95.8% | 105% | 122% | 90.3% | 97.5% | 120%
CC1(C)c2ccccc2C(=O)C1(Br)Cc1ccccc1 (stereo unspecified) | 74.1% | 94.1% | 95.5% | 95% | 96.8% | 83% | 83.1% | 94.6% | 81.7% | 92.5% | 42.7% | 121% | 105% | 83.5% | 89.6% | 85.7% | 89.9% | 99.4% | 89.1% | 
O=C1c2ccccc2NC(c2cn(-c3ccccc3)nc2-c2cccnc2)N1Cc1ccccc1 (stereo unspecified) | 92.3% | 109% | 93% | 111% | 108% | 93.4% | 78.4% |  | 89.9% | 101% | 96.8% | 119% | 94.3% | 97.6% | 84.8% | 92% | 95.6% | 123% | 106% | 121%
COc1ccc(/C=C(\C#N)c2cc3ccccc3n2C(C)=O)cc1 | 88.3% | 102% | 94.6% | 93.3% | 92.4% | 99.2% | 70% |  | 96.9% | 99.7% | 25.1% | 83.8% | 82% | 88.3% | 97.3% | 84% | 93.8% | 99.6% | 70.7% | 97.3%
CCN1CCN(C(=O)[C@@]2(C)CC[C@]3(C)CC[C@]4(C)C(=CC(=O)[C@@H]5[C@@]6(C)CC[C@H](OCCC#N)C(C)(C)[C@@H]6CC[C@]54C)[C@@H]3C2)CC1 | 87.9% | 89.9% | 106% | 100% | 99.9% | 70.8% | 95.4% |  | 51% | 97% | 31.8% | 65.3% | 97.5% | 85% | 90.4% | 84% | 80.4% | 88.4% | 96% | 95.7%
NNC(=O)c1nc2ccccc2[nH]1 | 93.3% | 116% | 107% | 97.4% | 108% | 98.5% | 96.8% | 61.3% | 102% | 112% | 87.2% | 107% | 103% | 124% | 102% | 104% | 103% | 65.9% | 92.4% | 
O=C1C=C(C(O)c2ccc(O)cc2)C(=O)c2ccccc21 (stereo unspecified) | 89.2% | 112% | 95.2% | 116% | 107% | -2.83% (active) | 92.8% | 104% | 106% | 107% | 97.2% | 95.6% | 83.5% | 147% | 108% |  | 106% | 107% | 79.5% | 
CCc1ccc(-c2ccc(Nc3ccccc3)nn2)cc1S(N)(=O)=O | 86% | 86.8% | 107% | 92.9% | 51.2% | 80.2% | 71.5% | 80.5% | 94.3% | 77.1% | 12.5% | 71.4% | 69.3% | 77.3% | 78.6% |  | 84.3% | 83.7% | 67.1% | 
COc1ccc(CCN2C(=O)C(C)(C)SC2=S)cc1OC | 101% | 105% | 103% | 103% | 105% | 102% | 93.8% |  | 102% | 98.8% | 100% | 96.2% | 97.5% | 109% | 94.7% | 96.8% | 105% | 98.9% | 98.4% | 111%
COc1cc(-c2cc3ncccc3c3nc(N)c4cccnc4c23)cc(OC)c1OC | 24.5% | 38.7% | 44.3% | 27.3% | 3.55% (active) | 41.2% | 17.4% |  | 12.9% | 2.16% (active) | 16.3% | 50.9% | 36.5% | 10.9% | 29.6% | 12.4% | -1.92% (active) | 44.3% | 4.68% (active) | -15.6% (active)
Cc1cc2nc3c4cc([N+](=O)[O-])cc([N+](=O)[O-])c4n(CCN(C)C)c3nc2cc1C | 77.7% | 84.1% | 72.2% | 64.7% | 65.4% | 80.7% | 70.6% |  | 80.4% | 92.1% | 62.3% | 76.5% | 77.2% | 58.3% | 74.1% | 62.9% | 76.5% | 107% | 80.1% | 71.1%
COc1ccc(-c2nc3ccccn3c2-c2nc3ccc(Cl)cc3[nH]2)cc1 | 98.3% | 90.1% | 103% | 114% | 98.8% | 85% | 73.9% | 92.5% | 97.6% | 107% | 54.6% | 109% | 95.2% | 95.8% | 112% |  | 98.9% | 94.2% | 103% | 
